# ATXN2 expr inh: ATXN2 expression inhibition; HEK-293 ATXN2-luciferase reporter, luminescence, 24 h; Potency, µM (doses to about 57 µM), for the others: top-dose activity change, negative = inhibition, hits mostly inhibitors; 0.72% of 360,000 active; AID 1745845; also: % is scaled to controls: 0 for no effect and ±100 for the full control effect; nearly all actives have a fitted effect of over 55% in size
#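 ATXN2-luciferase reporter cells (luciferase flanked by upstream and downstream ATXN2 gene portions) were treated 24 h at 37 °C with compounds at up to 57 uM. SteadyGlo luminescence gave expression; GF-AFC fluorescence gave viability.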
# DT40 TDP1 no CPT: qHTS for Inhibitors of human tyrosyl-DNA phosphodiesterase 1 (TDP1): qHTS in cells in absence of CPT. DT40 Tdp1-/- hTDP1 cells, no CPT, ATP luminescence, 48 h. Potency, µM (titrated, usually from 46.2 µM), for the others: at the highest dose activity change, negative = growth inhibition, actives largely listed as inhibitors. 15% of 420,000 active. AID 686978, 2013; also: % is scaled to controls: 0 for no effect and ±100 for the full control effect; nearly all actives have a fitted effect of over 55% in size
#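 Growth of hTDP1-complemented DT40 Tdp1-knockout cells is measured by ATP luminescence after at least 48 hr compound exposure at 37 °C, with DMSO substituting for the 20 nM CPT used in the parallel screen.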
# HepG2 tox: counter-screen for TGF-b inhibitors: cytotoxicity in HepG2 cells; HepG2 CAGA-GFP viability, ATP luminescence, 18 h; Potency, µM (highest dose often 46.1 µM), without a hit: top-dose activity change, negative = cytotoxicity, hits mostly cytotoxic; 0.76% of 410,000 active
#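 CellTiter-Glo luminescence gave cytotoxicity after 18 hours at 37 degrees C. The cells were HepG2 CAGA-GFP in 1% FBS DMEM, stimulated with 500 pg/mL TGF-beta after compound addition. %Activity was normalised to no-cell wells (complete cell-killing) and DMSO (no toxicity), and curves were fitted and classified.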
# TGFb inhibitor: blocks TGF-b signaling; HepG2 CAGA-GFP TGF-b/SMAD3 reporter, GFP fluorescence, 18 h; TGF-beta stimulated, 500 pg/mL final; AID 588855; Potency, µM (top dose mostly 46.1 µM), for the others: at the top dose activity, negative = inhibition, actives largely listed as inhibitors; 1.2% of 410,000 active; also: % is scaled to controls: 0 for no effect and ±100 for the full control effect; nearly all actives have a fitted effect of over 65% in size
#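 Inhibition was scored as loss of TGF-beta-induced (500 pg/mL final, 18 hours, 37 degrees C) GFP in HEPG2 cells carrying a CAGA-GFP reporter, in DMEM with 1% FBS. Well GFP was summed per cell; Activity was normalised to unstimulated and stimulated DMSO wells, then concentration-response fitting.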
# TDP1 cell CPT: DT40-hTDP1 cell growth loss with CPT; Potency, µM (top dose mostly 46.2 µM), without a hit: at the top dose activity change, negative = growth inhibition, actives largely listed as inhibitors; 12% of 420,000 active; chicken DT40 Tdp1-/-;hTDP1 cells + 20 nM CPT, ATP luminescence, 48 h; also: % is scaled to controls: 0 for no effect and ±100 for the full control effect; nearly all actives have a fitted effect of over 55% in size
#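 Chicken DT40 Tdp1-/- cells complemented with human TDP1, 400 cells/well, exposed to compounds plus 20 nM camptothecin for at least 48 h at 37 C; viability read as ATP content by CellTiter-Glo luminescence.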
# ATXN viability: reduces viability in counter-screen for ATXN expression inhibitors. S2 cells (HEK-293 line with an ATXN2-luciferase reporter) viability, CellTiter-Fluor protease fluorescence, 24 h. Potency, µM (highest dose often 56.7 µM), usual class: cytotoxic. 0.49% of 400,000 active; also: nearly all actives have a fitted effect of over 40% in size
# Active calls of the source: *; i = inactive; ? = inconclusive; . = no result given. Hits are enriched below; roughly 17% of the tested compounds scored in any of these assays. Calls follow the shape of the dose curve; as a rule, active = well fitted curve in the direction sought with a large enough effect; inconclusive = small, poorly fitted or top-dose-only effect, or another doubt; inactive = no such curve, though single readings can be large; an effect the other way counts as inactive or inconclusive. Potency is read from the fitted curve at half-maximal effect.
SMILES,ATXN2 expr inh,DT40 TDP1 no CPT,HepG2 tox,TGFb inhibitor,TDP1 cell CPT,ATXN viability
COc1cc(/C=C/C(=O)NC(C)CCc2ccccc2)cc(OC)c1OC (stereo not given),2%,?,3%,3%,?,i
Cc1cc(C)n(C(=O)CSc2nc3ccccc3o2)n1,6%,-1%,-5%,0%,-6%,i
Cc1ccccc1Cn1c(=O)n(CCCCC(=O)NCc2ccccc2Cl)c(=O)c2ccccc21,-5%,?,-16%,-4%,-11%,i
Cc1oc(-c2ccccc2)nc1CCC(=O)c1ccc(CC2SC(=O)NC2=O)cc1 (stereo not given),3%,.,.,.,.,i
OC(c1ccc(F)cc1)c1nc(-c2cccc(F)c2)cs1 (stereo not given),48%,?,-46%,-8%,?,?
COc1ccc(NC(=O)CSc2nc3c(c(=O)n2C)SCC3)cc1OC,-4%,-10%,0%,14%,2%,i
CCOC(=O)[C@]12CCCC=C1N(CCc1ccc(OC)c(OC)c1)C(=O)[C@H](CC(=O)NCc1ccc(C)o1)C2,.,16µM*,.,.,13µM*,.
Cc1nc2ccccn2c1C(=O)CSc1ccc(Cl)cc1Cl,-24%,18µM*,-13%,0%,?,?
O=C(/C=C/[C@H]1O[C@@H](n2ccc(=O)[nH]c2=O)[C@H](O)[C@@H]1O)NCCCc1ccccc1,6%,10%,4%,?,-2%,i
Nc1cccc2c(=O)[nH][nH]c(=O)c12,-22%,39%,9%,1%,?,i
Cc1cc(/C=N/NC(=O)Cn2c3ccccc3c(=O)c3ccccc32)c(C)n1-c1ccc(Cl)cc1,-5%,29µM*,-14%,-2%,?,.
CN(c1ccccc1)c1nc(N)c([N+](=O)[O-])c(N2CCCCC2)n1,.,?,-22%,-17%,?,i
CCOC(=O)C1=C(NC(=S)NC(=O)c2ccccc2)c2ccccc2CC1(C)CC (stereo not given),70%,?,-16%,0%,-93%,i
COC[C@@H](c1ccc(C(F)(F)F)cc1)N1CCN(C2(C)CCN(C(=O)c3c(C)ncnc3C)CC2)C[C@H]1C,-11%,.,.,.,.,i
CCC(Oc1ccc(F)cc1)C(=O)Nc1cc(-c2ccc(C)cc2)no1 (stereo not given),-8%,?,-9%,?,?,i
COc1ccc(CCNC(=O)C(=O)NCC2OCCN2S(=O)(=O)c2ccc(F)cc2)cc1 (stereo not given),-21%,?,-10%,-9%,?,?
COc1ccc(-c2[nH]c(-c3cccc(OC)c3)nc2SCC(=O)Nc2ccc3c(c2)OCO3)cc1,-32%,?,-97%,0%,16µM*,?
C/C(=C1\CCOC(=O)S1)N(C=O)Cc1cnc(C)nc1N,5%,.,.,.,.,i
O=C(O)CC1c2ccccc2CCN1C(=O)Nc1cc(Cl)ccc1Cl (stereo not given),.,21µM*,10%,29%,21µM*,.
COc1cc(-c2nnc(COc3ccc4ccccc4c3)o2)cc(OC)c1OC,-4%,26µM*,-15%,4%,?,i
OCc1ccccc1O[C@@H]1O[C@H](CO)[C@H](O)[C@H](O)[C@H]1O,-1%,.,.,.,.,.
O=C(c1cc2ccccc2o1)N1CCN(S(=O)(=O)c2ccccc2)CC1,4%,-21%,2%,?,12µM*,i
O=C(c1cnc(N2CCCCC2)c2ccccc12)N1CCN(c2cccc(Cl)c2)CC1,.,16µM*,-5%,?,?,.
OC(CNCc1cccnc1)COc1ccc2ccccc2c1 (stereo not given),-14%,-1%,-12%,21%,-3%,i
COc1cccc(Cn2cnc3c(NS(=O)(=O)c4cccc(Cl)c4Cl)c(C)c(C)cc32)c1,?,23µM*,-14%,-17%,21µM*,i
SMILES,ATXN2 expr inh,DT40 TDP1 no CPT,HepG2 tox,TGFb inhibitor,TDP1 cell CPT,ATXN viability
CC(O)CNc1nc2c(c(=O)n(C)c(=O)n2C)n1C/C=C/c1ccccc1 (stereo not given),-8%,9.2µM*,-30%,-18%,8.2µM*,i
CC(C(=O)NC1C(=O)N2C(C(=O)O)=C(CSc3nnnn3C)CSC12)n1cc(Cl)cn1 (stereo not given),-1%,-12%,-1%,6%,1%,i
Cc1ccc(C2(C(F)(F)F)NC(=O)N3CCN=C3S2)cc1 (stereo not given),-3%,?,-2%,6%,21µM*,i
CCCCCCCCCCCCOC(=O)N1CCN(/[N+]([O-])=N/Oc2ccc([N+](=O)[O-])cc2[N+](C)=O)CC1,.,.,-42%,-2%,.,.
Fc1ccccc1COc1ccc(Br)cc1CNCC1CCCO1 (stereo not given),-37%,15µM*,-62%,-4%,?,?
O=S(=O)(c1ccc(-c2cnc(C3CC3)o2)cc1)N1CCN(c2ccccc2)CC1,-26%,?,-41%,?,?,?
CC(=O)Nc1ccc(-c2csc(Nc3ccc(S(N)(=O)=O)cc3)n2)cc1,-6%,-4%,-16%,6%,9%,i
Cc1cccc(N(Cc2cc3ccccc3[nH]c2=O)C(=O)c2cccc(Cl)c2)c1,-7%,16µM*,-35%,-14%,23µM*,i
COc1ccc(C)c2sc(N(CCN(C)C)C(=O)c3ccc4ccccc4c3)nc12,-32%,?,-30%,-5%,18µM*,i
Cc1ccccc1S(=O)(=O)Nc1ncc(C(F)(F)F)cc1Cl,-20%,-24%,-17%,-23%,-6%,i
C=CCNc1nnc(Cc2ccc(C(C)C)cc2)c(=O)[nH]1,1%,3.3µM*,-18%,-18%,7.3µM*,i
CCCCc1c(C)nc(Nc2ccc(OC)cc2)[nH]c1=O,2%,13µM*,-1%,-5%,?,i
O=C(O)CCC(=O)Nc1ccc(NC(=O)c2ccc(Cl)cc2Cl)c(Cl)c1,18%,-6%,1%,-1%,-13%,i
CC(C)c1ccc(NS(=O)(=O)c2ccc3[nH]cc(C(=O)N4CCCC4)c(=O)c3c2)cc1,2%,3%,-21%,-1%,8%,i
Cc1cccc(Nc2c(-c3ccsc3)nc3nc(C)cc(C)n23)c1,.,?,-17%,?,?,.
